SMILES strings stand for the structures. The whole screen tested about 360,000 compounds, of which about 8,200 (2.3%) were called active. This excerpt belongs to a sample that is enriched for actives. Unmarked numbers belong to inactive results. Cut-off read from the data, not from the text of the source: active = inhibition above about 27%; inactive = the rest.

These results are taken from PubChem BioAssay AID588726 (The Scripps Research Institute Molecular Screening Center, 2011).

The target in the assay is Fructose-bisphosphate aldolase (Mycobacterium tuberculosis (strain ATCC 25618 / H37Rv)) (UniProt P9WQA3). Briefly: M. tuberculosis aldolase activity blockers – biochemical, fluorescence, strain H37Rv, primary screen (AID 588726).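 Note: 0% = vehicle and 100% = reference inhibitor.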 The conditions noted are these: purified M. tuberculosis FBA, fluorescence read-out, at 1 µM, stronger effect = higher value.
Sequence of Fructose-bisphosphate aldolase (Mycobacterium tuberculosis (strain ATCC 25618 / H37Rv)) (P9WQA3 whole entry, looked up): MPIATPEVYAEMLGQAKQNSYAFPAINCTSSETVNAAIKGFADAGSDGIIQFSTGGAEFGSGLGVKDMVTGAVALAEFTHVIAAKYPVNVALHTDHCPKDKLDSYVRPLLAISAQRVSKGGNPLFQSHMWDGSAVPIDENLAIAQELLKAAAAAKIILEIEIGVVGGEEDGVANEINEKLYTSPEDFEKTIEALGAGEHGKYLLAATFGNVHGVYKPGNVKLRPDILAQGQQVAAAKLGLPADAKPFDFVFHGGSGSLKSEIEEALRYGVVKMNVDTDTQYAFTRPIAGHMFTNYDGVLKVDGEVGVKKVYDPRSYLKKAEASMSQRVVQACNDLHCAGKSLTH
On to `COc1ccc(NC(=O)/C(N=Nc2cccc(S(=O)(=O)Nc3ccc(SC(F)F)cc3)c2)=C(\C)O)cc1`, for which the inhibition (in general, the change of the read-out against control, counted positive when it falls) is -0.31%. Then `CCOC(=O)C(CC)/C(C)=N\NC(=O)c1cccc(C)c1` (stereo not drawn), with 2.1%; and `CCOc1ccc2nc(NCCNS(=O)(=O)c3ccccc3)c(C#N)cc2c1`, with 40.1% (active). Regarding `CCOC(=O)CNc1nc2ccccc2n2c(C)nnc12`, the inhibition is -1.1%. In the case of `Cc1ccnc(NC(=O)C2CCN(S(=O)(=O)c3c(C)c(C)cc(C)c3C)CC2)c1` it was 1.99%; in that of `CCOC(=O)N1CCN(C(=O)CSc2nc(C)nc3c2c(=O)n(C)c(=O)n3C)CC1`, 4.39%. Then `Cc1ccc(C=O)c([B-](F)(F)F)c1`, with 2.07%; and `CCc1c(C)nc2cc(-c3cccs3)[nH]n2c1=O`, with 27.4% (active); and `Cc1noc(C)c1C(=O)OCC(=O)N1CCN(S(=O)(=O)c2ccc3ccccc3c2)CC1`, with 3.46%. For `COC(=O)C1=NNC2(c3ccc(C)cc3)C(=O)N(c3cccc(C)c3C)C(=O)C12` (stereo not drawn), the inhibition is -2.73%.

On to `CC1(C)C(=O)C2(CCCCC2)C(=O)OC1c1cccs1` (stereo not drawn), for which the inhibition is -0.98%. Then `O=C(c1ccccc1[N+](=O)[O-])N1CCC2(CC1)OCCO2`, with 0.71%. As for `COc1cccc(NC(=O)CN(C)C(=O)c2cc(Cl)nc3ccccc23)c1`, the inhibition is 2.95%.

`Cn1c(-c2ccco2)nc2cc3ccccc3cc21`: the inhibition is 81.7% (active). For the compound `O=C(Nc1cccc(F)c1)c1coc(=O)c(Br)c1`, the inhibition was 171% (active). Then `CCOC(=O)COc1ccc(Cl)cc1C1NC(=O)NC(C)=C1C(C)=O` (stereo not drawn), with 0.97%; and `COc1ccc2c(c1OC)C(=O)N(c1ccc(O)cc1)C2`, with -2.29%. Then `COc1ccc(OCCNC(=O)c2cc(C3CC3)nc3c2cnn3C(C)C)cc1`, with 7.43%; and `Brc1cnc(N2CCCC2)nc1N1CCCCC1`, with 4.23%; and `Cn1nc(C(F)(F)F)cc1-c1ccc(/C=C(\C#N)C(=O)c2cccc(C(F)(F)F)c2)s1`, with 0.1%. Consider `COc1ccc(-n2cc(CN(C)Cc3n[nH]c(=O)[nH]3)c(-c3cccc(F)c3)n2)cc1`, for which the inhibition was 33.1% (active). As to `CC1CCCC(NC(=O)c2cc(-c3ccncc3)nc3ccccc23)C1C` (stereo not drawn), the inhibition is 4%. Then `COc1cccc2sc3cc(NCC[C@@H]4CCCN4C)ccc3c(=O)c12`, with 40.4% (active).

For the compound `O=C(Nc1ccc(F)c([N+](=O)[O-])c1)C1CC(=O)N(Cc2ccccc2)C1` (stereo not drawn), the inhibition is -0.61%. Consider `CC(C)C(=O)N1CCC2(CC1)Oc1ccc(F)cc1C(=O)C21CC(c2ccccc2)=NO1` (stereo not drawn), for which the inhibition is 4.59%. Turning to `CC1CCCCC1NC(=O)CO/N=C/c1ccc(OC(F)F)cc1` (stereo not drawn), the inhibition is -0.83%. Then `Cc1ccsc1C(=O)N[C@@H](C)c1nnc2ccccn12`, with 51.8% (active); and `O=c1c(-c2ccccc2)coc2c(CN3CCOCC3)c(O)ccc12`, with 36.3% (active); and `COc1ccc(C2CC(c3cccs3)=Nc3ccccc3S2)cc1OC` (stereo not drawn), with 6.74%. In the case of `O=C1NC(c2ccccc2)Oc2ccccc21` (stereo not drawn) it was 6.04%. In the case of `CCCc1cc(=O)[nH]c(SCC(=O)Nc2ccc(S(=O)(=O)N3CCCC3)cc2)n1` it was 1.25%.

Regarding `C=C(C)Cn1c(C)cc(C)c(S(=O)(=O)c2ccccc2C)c1=O`, the inhibition is -0.53%. Take `O=C(NCc1ccco1)c1sc2cccc(F)c2c1Cl`: the inhibition is 5.05%.

For the compound `C=CCc1cccc2cc(C(=O)N3CCN(C(=O)OCC)CC3)c(=O)oc12`, the inhibition was 1.44%. Turning to `Cc1ccc(CCn2c3c(c4ccccc42)CN(C)CC3)cn1`, the inhibition was 4.44%. Consider `CCN1C(=O)CS/C1=N\c1nccs1`, for which the inhibition is -3.46%. Take `Cc1cc(C)c(S(=O)(=O)c2ccccc2)c(OC(=O)c2c(F)cccc2Cl)n1`: the inhibition is 2.73%. Then `OC(CN=c1sc2ccccc2n1CC(O)COc1ccccc1)COc1ccccc1` (stereo not drawn), with -7.04%; and `O=C(CN1C(=O)c2cccc3cccc(c23)C1=O)N1CCCCC1`, with 31.8% (active); and `CC1(C)Cc2c(sc(NC(=O)C(=O)N3CCOCC3)c2C#N)CO1`, with 1.66%. In the case of `COc1ccc(C2CC(c3cccs3)=NN2c2nc(C)c(C(C)=O)s2)cc1OC` (stereo not drawn) it was 16.3%. In the case of `COCCCNC(=O)CC1C[C@H](C(=O)N2CCCCC2)[C@@]2(CCc3ccccc3)c3[nH]c4ccccc4c3CCN2C1=O` (stereo partly drawn) it was 0.45%. Consider `CCc1ccc(OCC(=O)N(Cc2ccccc2)C2CCS(=O)(=O)C2)cc1` (stereo not drawn), for which the inhibition was 4.66%. For the compound `COc1cccc(NC(=O)CN(C)C(C)C(=O)Nc2ccc(C#N)cc2)c1` (stereo not drawn), the inhibition is 1.24%. As for `COc1ccc2c(c1)c1nc3n(c(=O)c1n2CC(=O)Nc1ccccc1)CCS3`, the inhibition is 8.41%. Then `Cc1ccc2nc(-c3ccccc3)c(CC3CCCCC3)n2c1`, with 3.26%; and `Cc1ccc(-c2cnc(C(O)c3cccc(C)c3C)[nH]2)cc1` (stereo not drawn), with -6.24%; and `CC=CCn1c(SCCCc2ccccc2)nc2c1c(=O)[nH]c(=O)n2C`, with 4.11%. As to `CSc1ccc(CN2C(=O)NC3(CCCCCC3)C2=O)cc1`, the inhibition was 6.55%. In the case of `N#C[C@]1(S(=O)(=O)c2ccccc2)C[C@@H]2ON=C(c3cccc(Br)c3)[C@@H]2C1` it was 2.3%; in that of `Cc1ccc(S(=O)(=O)N(C)c2nc3ccccc3n3c(C(C)C)nnc23)cc1`, -0.15%. Then `O=c1cc(CN2CCN(S(=O)(=O)/C=C/c3ccccc3)CC2)c2ccc(O)cc2o1`, with 137% (active); and `C/C(=N/OC(=O)c1ccc(Br)cc1)c1ccc(C)cc1`, with 1.15%. On to `CN(C)CCCNC(=O)c1ccc2[nH]c3ccccc3c2c1`, for which the inhibition is 34.9% (active). In the case of `CCN(CC(=O)Nc1c(F)cccc1F)C(=O)c1ccc(-c2ccccc2)cc1` it was 1%; in that of `CCOC(=O)N1CCN(C(=O)COc2ccc3oc4c(c3c2)CCCC4)CC1`, 0.5%. For the compound `Cc1csc2nc(O)c(C(=O)NCCN3CCOCC3)c(=O)n12`, the inhibition was 0.68%.

`CCOc1ccc(N(CC(=O)Nc2ccccc2F)S(=O)(=O)c2c(C)[nH]c(=O)[nH]c2=O)cc1`: the inhibition is 0.28%. Consider `C[C@@H]1CN([C@H](C)CO)S(=O)(=O)c2ccc(C#CC3CCCCC3)cc2O[C@H]1CN(C)C(=O)Cc1ccncc1`, for which the inhibition was -2.18%. In the case of `CC1(C)CN(c2ccc(-c3ccnc4ncnn34)cc2)C1=O`, the inhibition is 809% [above what the read-out allows, likely interference] (active). For the compound `Nc1ccc(-c2nnc(-c3ccc(-c4ccccc4)cc3)o2)cc1`, the inhibition is 62.9% (active). Then `O=C(NCc1cccc(Cl)c1)C1=CC=CN2CCS(=O)(=O)N=C12`, with 30.5% (active); and `COC(=O)C1=CN(C)C=C(C(=O)OC)C1c1ccc(Cl)cc1Cl`, with 12.4%.
